Data: PubChem BioAssay AID1159580 (chemical genetic matrix, 2015)
“And” between values parts separate entries of the source, which are not always exact repeats. Identical values can stand only once. About 2,000 (36%) of roughly 5,500 compounds were called active. Not shown: some 18% with an inconclusive outcome. Rule as the data show it: active = normalized growth mostly below about 0.91 (no sharp cut-off); inconclusive = no clear call, values can overlap the other calls; inactive = mostly above about 0.92. This is one part of the list.

Assay: chemical genetic growth profiling, strain panel (AID 1159580);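 also: tested at 20 µM; growth read once vehicle control cultures reached saturation at 30 °C; 1 = growth at the plate median or of vehicle wells; lower values mean less growth of the strain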
Conditions: S. cerevisiae deletion strains, growth OD

Measured: normalized growth

COc1c(O)cccc1O
inactive: locus YAL013W, strain DEP1, hits give low values 0.993 | locus YAL021C, strain ccr4, hits give low values 0.997 | locus YAL026C, strain drs2, hits give low values 1.04 | locus YAL030W, strain snc1, hits give low values 1.02 | locus YBL061C, strain skt5, hits give low values 1.02 | locus YBR009C, strain hhf1, hits give low values 1.01 | locus YBR021W, strain FUR4, hits give low values 1.04 | locus YBR023C, strain chs3, hits give low values 1.02 | locus YBR171W, strain sec66, hits give low values 1.03 | locus YBR229C, strain ROT2, hits give low values 1.01 | locus YBR231C, strain swc5, hits give low values 1.03 | locus YBR279W, strain paf1, hits give low values 1.02 | locus YCL011C, strain gbp2, hits give low values 1.04 | locus YCL016C, strain dcc1, hits give low values 1.02 | locus YCL029C, strain bik1, hits give low values 1.01 | locus YCL061C, strain MRC1, hits give low values 1.02 | locus YCL069W, strain vba3, hits give low values 1.03 | locus YCR088W, strain abp1, hits give low values 1.02 | locus YDL005C, strain med2, hits give low values 1.03 | locus YDL035C, strain GPR1, hits give low values 1.02 | locus YDL040C, strain nat1, hits give low values 1.01 | locus YDL074C, strain BRE1, hits give low values 1.09 | locus YDL101C, strain DUN1, hits give low values 1.01 | locus YDL134C, strain PPH21, hits give low values 1.06 | locus YDL185W, strain tfp1, hits give low values 1.02 | locus YDL192W, strain arf1, hits give low values 1.04 | locus YDR001C, strain nth1, hits give low values 1.02 | locus YDR069C, strain doa4, hits give low values 1.02 | locus YDR101C, strain arx1, hits give low values 1 | locus YDR137W, strain rgp1, hits give low values 1.04 | locus YDR150W, strain NUM1, hits give low values 0.999 | locus YDR159W, strain sac3, hits give low values 1.02 | locus YDR162C, strain NBP2, hits give low values 1.03 | locus YDR195W, strain ref2 1.02 | locus YDR297W, strain sur2, hits give low values 1.05 | locus YDR318W, strain mcm21, hits give low values 1.03 | locus YDR334W, strain swr1, hits give low values 1.03 | locus YDR335W, strain msn5, hits give low values 1.03 | locus YDR388W, hits give low values 0.996 | locus YDR392W, strain spt3, hits give low values 1.02 | locus YDR502C, strain sam2, hits give low values 1.03 | locus YEL003W, strain gim4, hits give low values 1.02 | locus YEL037C, strain rad23, hits give low values 1.02 | locus YEL061C, strain CIN8 (second series), hits give low values 1.02 | locus YEL061C, strain CIN8, hits give low values 0.973 | locus YER015W, strain faa2, hits give low values 1.02 | locus YER016W, strain bim1, hits give low values 1.02 | locus YER110C, hits give low values 1.02 | locus YER111C, strain swi4, hits give low values 1.02 | locus YER155C, strain BEM2 (second series), hits give low values 1.01 | locus YER155C, strain BEM2, hits give low values 0.997 | locus YER167W, strain BCK2, hits give low values 0.98 | locus YFR010W, strain ubp6, hits give low values 1.03 | locus YGL078C, strain dbp3, hits give low values 1.04 | locus YGL086W, strain mad1, hits give low values 1.03 | locus YGL167C, strain pmr1, hits give low values 1.03 | locus YGL173C, strain kem1, hits give low values 1.02 | locus YGL227W, strain vid30, hits give low values 1.02 | locus YGL240W, strain doc1, hits give low values 1.02 | locus YGL248W, strain PDE1, hits give low values 1.04 | locus YGL253W, strain hxk2, hits give low values 1.05 | locus YGR135W, strain pre9, hits give low values 1.04 | locus YGR252W, strain gcn5, hits give low values 1.13 | locus YHR013C, strain ard1, hits give low values 1.04 | locus YHR027C, strain rpn1, hits give low values 1.02 | locus YHR030C, strain SLT2, hits give low values 1.01 and 1.06 | locus YHR079C, strain IRE1 (second series), hits give low values 1.01 | locus YHR079C, strain IRE1, hits give low values 1.05 | locus YHR094C, strain hxt1, hits give low values 1.01 | locus YHR129C, strain ARP1, hits give low values 0.99 | locus YHR142W, strain chs7, hits give low values 1.07 | locus YHR200W, strain rpn10, hits give low values 1.02 | locus YIL066C, strain RNR3, hits give low values 1.01 | locus YIL073C, strain SPO22, hits give low values 1.14 | locus YIL125W, strain kgd1, hits give low values 1 | locus YIR030C, strain dcg1, hits give low values 1.02 | locus YJL092W, strain hpr5, hits give low values 1.02 | locus YJL095W, strain BCK1 (second series), hits give low values 1.02 | locus YJL095W, strain BCK1, hits give low values 1.11 and 1.04 | locus YJL115W, strain asf1, hits give low values 1.04 | locus YJL129C, strain trk1, hits give low values 1.06 | locus YJL134W, strain LCB3, hits give low values 0.999 | locus YJL154C, strain vps35, hits give low values 1.02 | locus YJL164C, strain tpk1, hits give low values 1.02 | locus YJL166W, strain qcr8, hits give low values 1.03 | locus YJL168C, strain set2, hits give low values 1.01 | locus YJL187C, strain SWE1 (second series), hits give low values 1.03
